Source: PubChem BioAssay
An excerpt weighted towards active compounds, which were near 10% of everything screened.
JMJD2A Tudor inh: JMJD2A Tudor domain (human) inhibition. AlphaScreen JMJD2A-Tudor / H3K4me3 peptide binding. Potency, µM (highest dose often 114 µM), without a hit: at the top dose activity change, negative = inhibition, usual class: inhibitors. 390,000 tested, 4.4% active; also: % is scaled to controls: 0 for no effect and ±100 for the full control effect; nearly all actives have a fitted effect of over 50% in size
HP1b binding inh: blocks HP1-beta chromodomain binding to methylated histone tails; Potency, µM (doses to about 114 µM), for the others: at the highest dose activity change, negative = inhibition, actives largely listed as inhibitors; AID 540317; AlphaScreen HP1-beta / biotin-H3K9me3 peptide binding; 390,000 tested, 0.56% active; also: nearly all actives have a fitted effect of over 70% in size
Target sequence (P83916 whole entry, looked up): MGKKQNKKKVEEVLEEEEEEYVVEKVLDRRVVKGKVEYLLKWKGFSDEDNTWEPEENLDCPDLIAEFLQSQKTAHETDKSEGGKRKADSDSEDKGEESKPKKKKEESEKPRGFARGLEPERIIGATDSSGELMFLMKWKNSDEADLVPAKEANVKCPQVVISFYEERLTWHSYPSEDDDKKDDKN
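Compound inhibition of the preformed complex between 50 nM HP1-beta and 50 nM biotinylated H3K9me3 peptide was read by AlphaScreen. Buffer was PBS pH 7.4 with 0.01% Tween-20. Incubations ran 30 min at room temperature, with 10 ug/mL donor/acceptor beads.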
GLS inh: glutaminase GLS (human) inhibition | 410,000 tested, 0.21% active | AID 624170 | O94925 | Potency, µM (top dose mostly 45.5 µM), for the others: at the top dose activity change, negative = inhibition, hits mostly inhibitors | GLS enzymatic activity, qHTS titration; also: % is scaled to controls: 0 for no effect and ±100 for the full control effect
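Coupled fluorescence readout: glutamate oxidase/HRP/Amplex Red detect glutamate formed by hKGA from L-glutamine (1 mM solution added). Buffer 45 mM KH2PO4 pH 8.2, 0.02% Tween-20; reads at t0 and 30 min RT.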
G9a block: blocks human histone lysine methyltransferase G9a; G9a H3K9 monomethylation, AlphaScreen, 2 h; Potency, µM (doses to about 102 µM), for inactives: top-dose activity, negative = inhibition, actives largely listed as inhibitors; 350,000 tested, 8.8% active; also: % is scaled to controls: 0 for no effect and ±100 for the full control effect; nearly all actives have a fitted effect of over 75% in size
Target sequence (Q96KQ7 913-1193 limits assumed): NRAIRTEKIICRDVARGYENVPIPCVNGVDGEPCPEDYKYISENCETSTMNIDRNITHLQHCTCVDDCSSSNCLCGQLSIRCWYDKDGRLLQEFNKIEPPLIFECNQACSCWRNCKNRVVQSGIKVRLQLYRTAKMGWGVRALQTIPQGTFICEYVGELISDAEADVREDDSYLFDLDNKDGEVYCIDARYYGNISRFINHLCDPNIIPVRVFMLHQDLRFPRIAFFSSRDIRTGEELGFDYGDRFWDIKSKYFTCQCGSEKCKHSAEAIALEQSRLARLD
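AlphaScreen detection with an anti-monomethyl H3K9 antibody quantified product after a 2 h room-temperature reaction containing 500 nM biotinylated H3K9 peptide, 20 µM SAM and 20 nM enzyme, which had been preincubated 15 min with compound.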
BAZ2B inh: BAZ2B (human) inhibition; Q9UIF8; AlphaScreen BAZ2B-H3K14Ac peptide displacement; Potency, µM (doses to about 114 µM), without a hit: at the top dose activity change, negative = inhibition, hits mostly inhibitors; 360,000 tested, 4.4% active; also: % is scaled to controls: 0 for no effect and ±100 for the full control effect; nearly all actives have a fitted effect of over 60% in size
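Protein-peptide AlphaScreen: BAZ2B 50 nM, b-H3K14Ac 50 nM, 1x PBS pH 7.4 + 0.01% Tween-20. Preincubation 30 min RT; cpd 30 min RT (top 110 uM); beads 20 min RT, light-protected.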
* marks the source's active call; other numbers are inactive results; [ ] = remark or other dose. Calls follow the shape of the dose curve; as a rule, active = well fitted curve in the direction sought with a large enough effect; inconclusive = small, poorly fitted or top-dose-only effect, or another doubt; inactive = no such curve, though single readings can be large; an effect the other way counts as inactive or inconclusive. Potency is read from the fitted curve at half-maximal effect.

Results for Cc1cc(N/N=C/c2ccccc2O)c2ccccc2n1 ?
JMJD2A Tudor inh: inconclusive; HP1b binding inh: -5%; GLS inh: 7%; BAZ2B inh: inconclusive

What do the screens show for `CCOc1ccc(CNC(=O)Cc2ccc(NC(=O)N3CCSc4ncccc43)cc2)cc1`?
JMJD2A Tudor inh: -8%; HP1b binding inh: 25%; GLS inh: -1%; G9a block: -6%[59 µM]; BAZ2B inh: -17%

Results for Cc1cc(C(=O)Nc2nc3ccc(Cl)cc3s2)nn1C ?
JMJD2A Tudor inh: 25µM*; HP1b binding inh: 16%; GLS inh: 2%; G9a block: -41%; BAZ2B inh: -2%

What do the screens show for `O=[N+]([O-])c1ccc(O)c(C=NNc2ccc(S(=O)(=O)O)cc2)c1`?
JMJD2A Tudor inh: 79µM*; HP1b binding inh: -7%[57 µM]; GLS inh: 98%

Results for CCOC(=O)c1c(/N=C/c2ccc(C)cc2O)sc2c1CCC2 ?
JMJD2A Tudor inh: -27%; HP1b binding inh: -38%; GLS inh: 14%; G9a block: 45µM*; BAZ2B inh: inconclusive

How did O=C(Nc1ccc2c(c1)OCCO2)C(=O)NC1CC1 do in these assays?
JMJD2A Tudor inh: -4%; HP1b binding inh: 26%; GLS inh: -3%; G9a block: 1%; BAZ2B inh: 0%

How did CCCn1c(N)c(N(CCOC)C(=O)c2cc3c(s2)CCC(CC)C3)c(=O)[nH]c1=O (centres undefined) do in these assays?
JMJD2A Tudor inh: -12%; HP1b binding inh: 11%; GLS inh: -9%; G9a block: 21%[2.33 µM]; BAZ2B inh: 5%

How did CCOC(=O)/C=C/C(=O)Nc1ccc(S(=O)(=O)Nc2cc(C)on2)cc1 do in these assays?
JMJD2A Tudor inh: -6%; HP1b binding inh: 7%; GLS inh: 8%; G9a block: 50µM*; BAZ2B inh: -19%

Results for CN1C(=O)c2oc3ccc(Br)cc3c(=O)c2C1c1ccncc1 (centres undefined) ?
G9a block: 16µM*; BAZ2B inh: 4%

What do the screens show for `c1cc(N2CCCC2)ccc1C(c1nnnn1C1CCCCC1)N1CCOCC1` (centres undefined)?
JMJD2A Tudor inh: inconclusive; HP1b binding inh: -18%; GLS inh: 2%; G9a block: 10µM*; BAZ2B inh: inconclusive

How did CC1(C(=O)NS(=O)(=O)c2ccc(Cl)cc2)CCN1C(=O)Cc1ccsc1 (centres undefined) do in these assays?
GLS inh: -2%

How did CCOc1ccc(OCCC(=O)OCC(=O)NC2CCCC2)cc1 do in these assays?
JMJD2A Tudor inh: 3%; HP1b binding inh: 34%; GLS inh: 0%; G9a block: -24%[12.7 µM]; BAZ2B inh: -11%

Results for COc1ccc(CNC(=O)CN2C(=O)NC(c3ccccc3)(c3ccccc3)C2=O)cc1OC ?
JMJD2A Tudor inh: -26%; HP1b binding inh: 7%; GLS inh: 4%

What do the screens show for `CCc1ccc(NC(=O)c2sc3nc(C)cc(C)c3c2NC(=O)c2ccccc2OC)cc1`?
JMJD2A Tudor inh: -8%; HP1b binding inh: 49%; GLS inh: -1%; G9a block: -3%[59 µM]; BAZ2B inh: -17%

How did COc1ccc(-c2cc(C(=O)NCCc3ccc(OC)c(OC)c3)c3ccccc3n2)cc1 do in these assays?
JMJD2A Tudor inh: -13%; HP1b binding inh: 19%; GLS inh: 0%; G9a block: 4%[59 µM]; BAZ2B inh: -2%

How did CCN(CCCNC(=O)CNC(=O)Cn1cnc2ccccc2c1=O)c1ccccc1 do in these assays?
JMJD2A Tudor inh: -17%; HP1b binding inh: 12%; GLS inh: 31%; G9a block: 2.2µM*; BAZ2B inh: -7%

Results for COc1ccc2sc(N(Cc3cccnc3)C(=O)C3COc4ccccc4O3)nc2c1 (centres undefined) ?
JMJD2A Tudor inh: -11%; HP1b binding inh: 15%; GLS inh: 5%; G9a block: 3%[59 µM]; BAZ2B inh: -6%

How did Cc1ccc(C(=O)c2cn(Cc3c(F)cccc3Cl)c3nc(C)ccc3c2=O)cc1 do in these assays?
JMJD2A Tudor inh: -8%; HP1b binding inh: 8%; GLS inh: 3%; G9a block: -9%[59 µM]; BAZ2B inh: -6%

Results for Cc1ccc(CNC(=O)c2cc(NS(=O)(=O)c3ccc(C)cc3)ccn2)cc1 ?
JMJD2A Tudor inh: -17%; HP1b binding inh: -3%; GLS inh: -6%; G9a block: -5%[59 µM]; BAZ2B inh: 0%

What do the screens show for `COc1ccccc1N1CCN(C(=O)c2cc3cc(F)ccc3[nH]2)CC1`?
JMJD2A Tudor inh: inconclusive; HP1b binding inh: 47%; GLS inh: -9%; G9a block: -11%; BAZ2B inh: -23%

How did CC1CCN(S(=O)(=O)c2ccc3nc(N4CCN(c5ccc(F)cc5)CC4)ccc3c2)CC1 do in these assays?
JMJD2A Tudor inh: 9%; HP1b binding inh: 44%; GLS inh: -6%; G9a block: -3%[59 µM]; BAZ2B inh: -1%

Results for COc1ccc(NC(=O)Cc2ccc(Cl)c(Cl)c2)cn1 ?
JMJD2A Tudor inh: -1%; HP1b binding inh: 14%; GLS inh: 4%; G9a block: 2%; BAZ2B inh: inconclusive

What do the screens show for `CCCCc1ccc(NC(=O)COc2cccc3c(=O)n(C)ccc23)cc1`?
JMJD2A Tudor inh: 4%; HP1b binding inh: 31%; GLS inh: 2%; G9a block: -6%[59 µM]; BAZ2B inh: 7%

What do the screens show for `CC(=O)Nc1ccc(N=C(C2=C(O)c3ccccc3C2=O)c2ccccc2)cc1`?
JMJD2A Tudor inh: 56µM*; HP1b binding inh: inconclusive; GLS inh: 6%; G9a block: 40µM*; BAZ2B inh: 40µM*

Results for Cc1ccc(S(=O)(=O)NN=C2C3CC4CC(C3)CC2C4)cc1[N+](=O)[O-] ?
JMJD2A Tudor inh: -16%[57.1 µM]; HP1b binding inh: 48%; GLS inh: 6%; G9a block: 22µM*; BAZ2B inh: -4%

Results for Cc1ccc(O)c(N=Nc2ccc(S(=O)(=O)N3CCCC3)cc2)c1 ?
JMJD2A Tudor inh: inconclusive; HP1b binding inh: -4%; GLS inh: 2%; G9a block: 8.9µM*; BAZ2B inh: 4µM*

How did O=S(=O)(c1ccc2c(c1)OCCO2)C1CCN(S(=O)(=O)c2c(F)cccc2F)CC1 do in these assays?
JMJD2A Tudor inh: -14%

What do the screens show for `CCCCNC(=O)C1(C)CCCCN1C(=O)c1ccc2sccc2c1` (centres undefined)?
GLS inh: -2%

How did CCOC(=O)N1CCN(C(=O)c2[nH]c(C(F)(F)F)nc2-c2ccccc2)CC1 do in these assays?
GLS inh: 2%

What do the screens show for `COc1cccc(-c2cc(NCc3cccc(C)c3)ncn2)c1`?
G9a block: -9%[0.501 µM]

What do the screens show for `Cc1ccc(NC(=S)Nc2cccc(-c3n[nH]c(=S)o3)c2)cc1`?
JMJD2A Tudor inh: -28%; HP1b binding inh: -19%; GLS inh: 14%; G9a block: 50µM*; BAZ2B inh: inconclusive
